# PubChem BioAssay (Tox21)
# Records with an inconclusive call do not appear. Values without a mark were called inactive. Activity calls are given as the source filed them. Unless noted, the call rests on the fitted dose curve; in most records, active means well fitted cell-killing curve with a large enough effect in the repeat runs; inconclusive means weak or mixed curves, or effect the other way; inactive means no such curve, though single readings can be large or run the other way.
# Target: Peroxisome proliferator-activated receptor gamma (Homo sapiens) (UniProt P37231)
# Sequence (P37231 whole entry, looked up): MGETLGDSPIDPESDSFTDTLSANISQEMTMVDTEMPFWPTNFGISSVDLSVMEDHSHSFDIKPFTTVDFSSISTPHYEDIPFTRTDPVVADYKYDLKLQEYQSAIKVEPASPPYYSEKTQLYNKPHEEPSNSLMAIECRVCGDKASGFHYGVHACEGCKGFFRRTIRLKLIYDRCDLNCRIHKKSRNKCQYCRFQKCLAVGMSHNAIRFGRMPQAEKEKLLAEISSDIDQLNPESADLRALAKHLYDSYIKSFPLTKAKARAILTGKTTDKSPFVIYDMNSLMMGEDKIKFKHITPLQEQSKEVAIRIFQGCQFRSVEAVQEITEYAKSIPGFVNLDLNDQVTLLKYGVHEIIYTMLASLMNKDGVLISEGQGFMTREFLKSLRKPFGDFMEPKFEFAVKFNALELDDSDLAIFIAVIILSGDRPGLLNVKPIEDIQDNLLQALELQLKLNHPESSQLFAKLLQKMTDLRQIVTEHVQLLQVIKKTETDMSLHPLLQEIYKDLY
# Test: qHTS assay to identify small molecule agonists of the peroxisome proliferator-activated receptor gamma (PPARg) signaling pathway (AID 743094; active means well fitted activation curve with a large enough effect in the signal ratio in the repeat runs, not every such curve was filed as active; the % refers to the signal ratio)
# Conditions: HEK293H PPARg-UAS-bla, beta-lactamase FRET ratio, 17 h; series mostly up to 57 µM; activation: at the top concentration
# How it was run: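 Agonism was assessed in a beta-lactamase reporter system, HEK293H cells with a stably integrated UAS-bla construct under PPARg control; the 17 h treatment at 37C preceded a 1 h room-temperature FRET substrate read.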
# On the % scale 0 is the no-effect control and ±100 the full control effect.
row,Structure (SMILES),activation
1,CN(C(=O)CCCOc1ccc2[nH]c(=O)ccc2c1)C1CCCCC1,0.208%
2,CN(c1nccc(=O)[nH]1)C1CCN(c2nc3ccccc3n2Cc2ccc(F)cc2)CC1,2.42%
3,CC(C)CCCCCCOC(=O)c1ccc(C(=O)OCCCCCCC(C)C)c(C(=O)OCCCCCCC(C)C)c1,-3.67%
4,Cc1ccc2c(ccc3ccccc32)c1,-6.4% [at 78.9 µM]
5,CCCCOC(=O)/C=C\C(=O)OCCCC,-8.66% [at 78.9 µM]
6,CN(C)CCCNCCCN,0.39%
7,OC(CCN1CCCCC1)(c1ccccc1)C1CCCCC1 (stereo not given),-5.92%
8,CC(=O)[C@@]1(O)CC[C@H]2[C@@H]3C[C@H](C)C4=CC(=O)CC[C@]4(C)[C@H]3CC[C@@]21C,1.02%
9,CC(C)(C)C(=O)OCOP(=O)(COCCn1cnc2c(N)ncnc21)OCOC(=O)C(C)(C)C,0.256%
10,N#Cc1c(F)cccc1F,0.0084%

# Target: Peroxisome proliferator-activated receptor gamma (Homo sapiens) (UniProt P37231)
# Test: qHTS assay to identify small molecule antagonists of the peroxisome proliferator-activated receptor gamma (PPARg) signaling pathway (AID 743191; calls by dose curve; further: nearly all actives have a fitted effect of over 30% in size; further: potency means the concentration at half of the fitted maximal effect)
# Conditions: HEK293H PPARg-UAS-bla, beta-lactamase ratio, antagonist, 17 h; series mostly up to 62.6 µM; ratio activity, negative = inhibition: at the top concentration
# How it was run: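 Beta-lactamase reporter under UAS control in HEK293H PPARg-bla cells; compound treatment 17 h at 37C. Read-out: fluorescence intensity after 1 h room-temperature incubation with LiveBLAzer B/G FRET substrate.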
Structure (SMILES),"ratio activity, negative = inhibition",Potency
CC/C(=C\C(=N/O)C(N)=O)C(C)[N+](=O)[O-] (stereo not given),-11.7%,
CC(=O)CC(=O)c1ccccc1,1.51% [at 81.1 µM],
O=C(Nc1ccccc1)OCC(CN1CCCCC1)OC(=O)Nc1ccccc1 (stereo not given),,16.8 µM (active)
CCOC(=O)C1=NN(c2ccccc2)C(=O)C1,-4.48%,
CCCCCc1ccc(N)cc1,12.7%,
CN1CCN(C2=Nc3ccccc3Sc3ccc(Cl)cc32)CC1,-25.9%,

# Test system: not listed separately
# Test: qHTS assay to identify small molecule antagonists of the peroxisome proliferator-activated receptor gamma (PPARg) signaling pathway - cell viability counter screen (AID 743194); further: nearly all actives have a fitted effect of over 55% in size
# Conditions: PPARg-bla HEK293H viability, CellTiter-Glo luminescence, 17 h, co-treated with 50 nM rosiglitazone; series mostly up to 62.6 µM; activity change, negative = cytotoxicity: at the top concentration
# How it was run: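 Viability was measured as CellTiter-Glo luminescence in GeneBLAzer PPARg UAS-bla HEK293H cells. These cells had been exposed 17 h at 37 C to compounds together with rosiglitazone at 50 nM final, with the beta-lactamase readout taken in the same wells.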
row,Structure (SMILES),"activity change, negative = cytotoxicity"
1,CC(C)c1ccc2c(C(C)C)cc(C(C)C)c(S(=O)(=O)O)c2c1,-13.7% [at 81.1 µM]
2,Cc1cc(C)c(S(=O)(=O)O)cc1N=Nc1cc(S(=O)(=O)O)c2ccccc2c1O,13.3%
3,OCCC1CCCCN1 (stereo not given),-12.7% [at 81.1 µM]
4,CC1(C)CCC(C)(C)c2cc(NC(=O)c3ccc(C(=O)O)cc3)ccc21,-0.281%
5,CC/C(=C\C(=N/O)C(N)=O)C(C)[N+](=O)[O-] (stereo not given),-9.62%
6,CC(=O)N(O)CCCCCNC(=O)CCC(=O)N(O)CCCCCNC(=O)CCC(=O)N(O)CCCCCN,-25.5%
7,Cl/C(=C\n1cncn1)c1ccc(Cl)cc1Cl,5.49%
8,CCCCCCCCCO,19.2%
9,CN(C)CCCOc1nn(Cc2ccccc2)c2ccccc12,-11.9%
10,FC(F)(F)C(F)(F)C(F)(F)C(F)(F)C(F)(F)C(F)(F)CCI,1.93%
11,O=C(Cl)c1c(Cl)cccc1Cl,-0.784% [at 81.1 µM]
12,CC(=O)CC(=O)c1ccccc1,-1.89% [at 81.1 µM]
13,CC(=O)O[C@@H]1C(=O)O[C@@H]2[C@H]1OC(=O)[C@@H]2OC(C)=O,-1.91%
14,CC1=CCC(C(C)C)C=C1 (stereo not given),1.5%
15,C#CCOC(=O)[C@@H](C)Oc1ccc(Oc2ncc(Cl)cc2F)cc1,27.3%
16,O=C(Nc1ccccc1)OCC(CN1CCCCC1)OC(=O)Nc1ccccc1 (stereo not given),-14.7%
17,CCOC(=O)C1=NN(c2ccccc2)C(=O)C1,16.8%

row,Structure (SMILES),"activity change, negative = cytotoxicity"
1,CCCCCCOC(=O)CCC,12.8%
2,CCCCCc1ccc(N)cc1,-24.7%
3,CN1CCN(C2=Nc3ccccc3Sc3ccc(Cl)cc32)CC1,-2.62%
4,O=C(CCN1CCN2CCCC2C1)N1c2ccccc2Sc2ccc(Cl)cc21 (stereo not given),-1.92% [at 29.1 µM]
5,CCN(CC)CCc1nc(-c2ccccc2)no1,3.83%
6,COCCO,1.29%
7,CCCCCOC(=O)COc1cc(N2C(=O)C3=C(CCCC3)C2=O)c(F)cc1Cl,3.74%
8,Nc1ccc(C(=O)Nc2ccccc2N)cc1,-3.25%
9,O=C(O)Cc1sc(-c2ccccc2)nc1-c1ccc(Cl)cc1,-0.485%
10,C[C@H](CCC(=O)O)[C@H]1CC[C@H]2[C@@H]3[C@H](O)C[C@@H]4C[C@H](O)CC[C@]4(C)[C@H]3CC[C@]12C,-19.1%
11,CN(C(=O)CCCOc1ccc2[nH]c(=O)ccc2c1)C1CCCCC1,2.74%
12,CN(c1nccc(=O)[nH]1)C1CCN(c2nc3ccccc3n2Cc2ccc(F)cc2)CC1,-16.4%
13,CC(C)CCCCCCOC(=O)c1ccc(C(=O)OCCCCCCC(C)C)c(C(=O)OCCCCCCC(C)C)c1,-16.1%
14,CCCCOC(=O)/C=C\C(=O)OCCCC,11% [at 81.1 µM]
15,CC(=O)[C@@]1(O)CC[C@H]2[C@@H]3C[C@H](C)C4=CC(=O)CC[C@]4(C)[C@H]3CC[C@@]21C,0.199%
16,N#Cc1c(F)cccc1F,-0.881%

# Test system: not listed separately
# Test: qHTS assay for small molecule agonists of the antioxidant response element (ARE) signaling pathway (AID 743202; active means well fitted activation curve with a large enough effect in the signal ratio in the repeat runs, not every such curve was filed as active; the % refers to the signal ratio; further: potency means the concentration at half of the fitted maximal effect)
# Conditions: HepG2 ARE-bla reporter, beta-lactamase FRET, 16 h; series mostly up to 73.3 µM; activation: at the top concentration
# How it was run: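 After 16 hours of compound treatment at 37 C, HepG2 cells with a stably integrated ARE-driven beta-lactamase reporter were loaded 2 hours at room temperature with LiveBLAzer B/G FRET substrate and fluorescence intensity measured.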
Structure (SMILES),activation,Potency
CC(C)CC=O,0.314%,
FC(F)(F)C(F)(F)C(F)(F)C(F)(F)C(F)(F)C(F)(F)CCI,0.0703%,
CN1CCC(=C2c3ccccc3C=Cc3ccccc32)CC1,-12.6%,
O=C(Cl)c1c(Cl)cccc1Cl,-0.108% [at 94.8 µM],
CC(=O)CC(=O)c1ccccc1,-10.2% [at 94.8 µM],
CC(=O)O[C@@H]1C(=O)O[C@@H]2[C@H]1OC(=O)[C@@H]2OC(C)=O,,10.6 µM (active)
CCOC(=O)C1=NN(c2ccccc2)C(=O)C1,-7.52%,
CCCCCCOC(=O)CCC,-10.1%,
CN1CCN(C2=Nc3ccccc3Sc3ccc(Cl)cc32)CC1,-1.01%,
COCCO,-0.195%,
O=C(O)Cc1sc(-c2ccccc2)nc1-c1ccc(Cl)cc1,8.99%,
CN(C(=O)CCCOc1ccc2[nH]c(=O)ccc2c1)C1CCCCC1,0.652%,
Cc1ccc2c(ccc3ccccc32)c1,0.287% [at 94.8 µM],
OC(CCN1CCCCC1)(c1ccccc1)C1CCCCC1 (stereo not given),-4.07%,
CC(C)(C)C(=O)OCOP(=O)(COCCn1cnc2c(N)ncnc21)OCOC(=O)C(C)(C)C,,2.11 µM (active)
N#Cc1c(F)cccc1F,2.49%,
